# Measured values from PubChem BioAssay (EPA / NIEHS).
# Values joined by “and” are separate entries in the source; they are usually repeats but may differ in a detail not shown here. Equal entries are not always repeated. Results filed as inconclusive are left out. A structure can be active in one record and inactive in another. Active and inactive are the calls of the source. How the source made its calls: active means hit-call score of the fitted dose curve at least 0.9, where 1 is the maximum; inconclusive means response in the unintended direction; inactive means score below 0.9.
# Key:
# [1] = ACEA_ER_AUC_viability: ACEA Biosciences xCELLigence Real-Time Cell Analysis on Estrogen Receptor Agonism for Viability (AID 2283782);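 further: continuous compound exposure with impedance area under curve over 80 h; hit means loss of impedance signal meaning reduced cell growth or viability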
# How it was run: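 T47D cells preconditioned in phenol red-free RPMI with charcoal-stripped FBS, then dosed with 8-point 1:4 series from 100 uM (up to 0.5% DMSO). Impedance monitored up to ~80 h; area-under-curve loss versus DMSO taken as viability.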
# [2] = STM_H9_NormalizedViability: Cytotoxicity Assessment at 120 hours in the Stemina devTOX quickPredict H9 human embryonic stem cell (hESC)-based Assay (AID 2283784)
# How it was run: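 Undifferentiated H9 hESCs kept pluripotent were exposed to compound, with media and chemical replaced every 24h. CellTiter-Fluor protease-substrate fluorescence was background-corrected and normalized per plate to the 0.1% DMSO vehicle; signal loss indicates reduced viability.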
# [3] = target: GAL4 Transcription Factor (Internal Marker), GAL4 (gene 855828) (UniProt P04386); assay: ATG_GAL4_XSP1: Attagene TRANS-FACTORIAL Multi-Species (XSP1) HepG2 Assay for GAL4 Transcription Factor (Internal Marker) (AID 2283789)
# How it was run: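 HepG2 cells transiently transfected with multiplexed GAL4-UAS reporter units were exposed for 24 h with 3 nM 6-alpha-fluorotestosterone present. Reporter mRNA was quantified by RT-PCR, FAM labelling, HpaI digestion and capillary electrophoresis; background-control readout, gain-of-signal versus DMSO.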
# [4] = ATG_M_06_XSP1: Attagene TRANS-FACTORIAL Multi-Species (XSP1) HepG2 Assay for M06 Transcription Factor (Internal Marker) (AID 2283790)
# How it was run: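 Transfected HepG2 multi-reporter system treated 24 h in the presence of 3 nM 6-alpha-fluorotestosterone. The M06 internal marker transcript was quantified by RT-PCR with capillary electrophoresis as a background control, and gain of signal was scored versus DMSO.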
# [5] = ATG_M_61_XSP1: Attagene TRANS-FACTORIAL Multi-Species (XSP1) HepG2 Assay for M61 Transcription Factor (Internal Marker) (AID 2283797)
# How it was run: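 HepG2 cells transiently transfected with multiplexed GAL4-driven reporter units, dosed 24 h with 3 nM 6-alpha-fluorotestosterone present. Reporter mRNA quantified by RT-PCR, 6-FAM labelling, HpaI digestion and capillary electrophoresis; internal-marker background control, gain of signal versus DMSO.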
# [6] = ATG_M_32_XSP1: Attagene TRANS-FACTORIAL Multi-Species (XSP1) HepG2 Assay for M32 Transcription Factor (Internal Marker) (AID 2283799)
# How it was run: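 HepG2 cells transiently transfected with multi-species TRANS reporter units, dosed 24 h with 3 nM 6-alpha-fluorotestosterone present. Internal-marker reporter mRNA quantified by RT-PCR and capillary electrophoresis; positive-direction fit versus DMSO.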
# [7] = target: mouse Peroxisome Proliferator-activated Receptor gamma (PPARg), Pparg (gene 19016) (UniProt P37238); assay: ATG_mPPARg_XSP1: Attagene TRANS-FACTORIAL Multi-Species (XSP1) HepG2 Assay for mouse Peroxisome Proliferator-activated Receptor gamma (PPARg) (AID 2283802)
# How it was run: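 HepG2 cells transiently transfected with GAL4-UAS reporter units driven by mouse PPARg–GAL4 chimera; 3 nM 6-alpha-fluorotestosterone present. After 24 h dosing, reporter mRNA quantified by RT-PCR, fluorescent labelling and capillary electrophoresis; gain of signal versus DMSO.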
# [8] = target: Nuclear receptor subfamily 1 group I member 2 (Mus musculus) (UniProt O54915); assay: ATG_mPXR_XSP1: Attagene TRANS-FACTORIAL Multi-Species (XSP1) HepG2 Assay for mouse Pregnane X Receptor (PXR) (AID 2283803)
# How it was run: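 Transiently transfected HepG2 cells expressing a receptor-Gal4 chimera drive a GAL4-UAS reporter; 3 nM 6-alpha-fluorotestosterone included. Reporter mRNA read 24 h post-dose by RT-PCR and capillary electrophoresis; gain of signal relative to DMSO.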
# [9] = target: frog Thyroid hormone Receptor alpha (TRa), thra-a (gene 397942) (UniProt P15204); assay: ATG_frTRa_XSP1: Attagene TRANS-FACTORIAL Multi-Species (XSP1) HepG2 Assay for frog Thyroid hormone Receptor alpha (TRa) (AID 2283804)
# How it was run: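 HepG2 cells transiently transfected with frog TRa-GAL4 chimeric reporter units, dosed 24 hr with 3 nM 6-alpha-fluorotestosterone present; reporter mRNA quantified by RT-PCR, fluorescent labelling and capillary electrophoresis, gain of signal versus DMSO.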
# [10] = target: human Thyroid hormone Receptor alpha (TRa), THRA (gene 7067) (UniProt P10827); assay: ATG_hTRa_XSP1: Attagene TRANS-FACTORIAL Multi-Species (XSP1) HepG2 Assay for human Thyroid hormone Receptor alpha (TRa) (AID 2283805)
# How it was run: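 HepG2 cells transiently transfected with GAL4-UAS reporter units expressing chimeric NR-Gal4 proteins, dosed 24 hours with 3 nM 6-alpha-fluorotestosterone present. Reporter mRNA measured by RT-PCR and capillary electrophoresis; gain of signal fitted versus DMSO.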
# [11] = tested on: turtle Thyroid Hormone Receptor, alpha (TRa), gene 101949057; assay: ATG_trTRa_XSP1: Attagene TRANS-FACTORIAL Multi-Species (XSP1) HepG2 Assay for turtle Thyroid Hormone Receptor, alpha (TRa) (AID 2283806)
# How it was run: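 HepG2 cells transiently transfected with GAL4-UAS reporter units and chimeric receptor-Gal4 constructs, with 3 nM 6-alpha-fluorotestosterone present. Reporter mRNA was quantified 24 h after dosing by RT-PCR, 6-FAM labelling and capillary electrophoresis; gain of signal versus DMSO.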
# [12] = target: zebrafish Thyroid Hormone Receptor alpha (TRa), thraa (gene 30670) (UniProt Q98867); assay: ATG_zfTRa_XSP1: Attagene TRANS-FACTORIAL Multi-Species (XSP1) HepG2 Assay for zebrafish Thyroid Hormone Receptor alpha (TRa) (AID 2283807)
# How it was run: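 HepG2 cells transiently transfected with GAL4-UAS reporter units including a zebrafish TRa–Gal4 chimera, dosed 24 h with 3 nM 6-alpha-fluorotestosterone present. Reporter mRNA quantified by RT-PCR and capillary electrophoresis; gain versus DMSO.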
# [13] = target: human Thyroid hormone Receptor beta (TRb), THRB (gene 7068) (UniProt P10828); assay: ATG_hTRb_XSP1: Attagene TRANS-FACTORIAL Multi-Species (XSP1) HepG2 Assay for human Thyroid hormone Receptor beta (TRb) (AID 2283808)
# How it was run: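 HepG2 cells transiently transfected with reporter units driving GAL4-UAS reporters for chimeric NR-Gal4 proteins; 24 h chemical exposure with 3 nM 6-alpha-fluorotestosterone present. Reporter mRNA quantified by RT-PCR and capillary electrophoresis, gain of signal versus DMSO.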
# [14] = target: AR (gene 367) (UniProt P10275); assay: ACEA_AR_agonist_80hr: ACEA Biosciences xCELLigence Real-Time Cell Analysis on Androgen Receptor Agonism for Proliferation (AID 2283783);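 further: hits increase impedance growth signal above DMSO baseline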
# How it was run: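 Proliferation of 22Rv1 prostate cancer cells tracked by electrical impedance, endpoint taken at 80 hours after dosing. Eight-point 1:4 dilutions from 100 uM maximum final, duplicate; testosterone and MG132 as positive controls, assay media as negative.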
# [15] = target: AR (gene 367) (UniProt P10275); assay: ACEA_AR_antagonist_80hr: ACEA Biosciences xCELLigence Real-Time Cell Analysis on Androgen Receptor Antagonism for Proliferation (AID 2283787);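 further: 22Rv1 human prostate cancer cells with growth followed by electrical impedance; hits lower the impedance growth signal relative to DMSO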
# How it was run: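 22Rv1 cells in assay medium, growth tracked by electrical impedance; compounds eight-point 1:4 dilutions from 100 uM final, duplicate plates. Endpoint at 80 h; loss of signal versus DMSO.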
# [16] = tested on: turtle Androgen Receptor (AR), gene 101947425; assay: ATG_trAR_XSP1: Attagene TRANS-FACTORIAL Multi-Species (XSP1) HepG2 Assay for turtle Androgen Receptor (AR) (AID 2283786)
# How it was run: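 HepG2 cells transiently transfected with a turtle AR–GAL4 chimera and GAL4-UAS reporter, co-treated with 3 nM 6-alpha-fluorotestosterone for partial stimulation. Reporter mRNA is quantified at 24 h by RT-PCR and capillary electrophoresis, gain-of-signal versus DMSO.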
# [17] = target: Estrogen receptor beta (Homo sapiens) (UniProt Q92731); assay: ATG_hERb_XSP1: Attagene TRANS-FACTORIAL Multi-Species (XSP1) HepG2 Assay for human Estrogen Receptor (ESR2) (AID 2283788)
# How it was run: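 HepG2 cells transiently transfected with GAL4-UAS multiplexed reporter units, 3 nM 6-alpha-fluorotestosterone present; 24 h exposure. Reporter mRNA measured by RT-PCR, fluorescent labelling and capillary electrophoresis; gain of signal fitted against DMSO.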
# [18] = target: Peroxisome proliferator-activated receptor gamma (Homo sapiens) (UniProt P37231); assay: ATG_hPPARg_XSP1: Attagene TRANS-FACTORIAL Multi-Species (XSP1) HepG2 Assay for human Peroxisome Proliferator-activated Receptor gamma (PPARg) (AID 2283800)
# How it was run: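 HepG2 cells transiently transfected with GAL4-UAS reporter units carrying chimeric NR-Gal4 proteins; 3 nM 6-alpha-fluorotestosterone present. After 24 h dosing, reporter mRNA quantified by RT-PCR and capillary electrophoresis; gain of signal relative to DMSO.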
# [19] = tested on: zebrafish Peroxisome Proliferator-activated Receptor gamma (PPARg), gene 557037; assay: ATG_zfPPARg_XSP1: Attagene TRANS-FACTORIAL Multi-Species (XSP1) HepG2 Assay for zebrafish Peroxisome Proliferator-activated Receptor gamma (PPARg) (AID 2283801)
# How it was run: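 HepG2 cells transiently transfected with GAL4-UAS reporter units including a zebrafish PPARg–GAL4 chimera, dosed 24 h with 3 nM 6-alpha-fluorotestosterone present. Reporter mRNA quantified by RT-PCR, FAM labelling, HpaI digestion and capillary electrophoresis; induction versus DMSO.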
# [20] = ATG_M_19_XSP1: Attagene TRANS-FACTORIAL Multi-Species (XSP1) HepG2 Assay for M19 Transcription Factor (Internal Marker) (AID 2283798)
# How it was run: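 HepG2 cells transiently transfected with multiplexed GAL4-UAS reporter units, dosed 24 h with 3 nM 6-alpha-fluorotestosterone present for partial AR stimulation. Reporter mRNA measured by RT-PCR with capillary electrophoresis; gain-of-signal fitted relative to DMSO.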
# zebrafish Thyroid Hormone Receptor alpha (TRa), thraa (gene 30670), sequence (Q98867 whole entry, looked up, the tested form may be a part): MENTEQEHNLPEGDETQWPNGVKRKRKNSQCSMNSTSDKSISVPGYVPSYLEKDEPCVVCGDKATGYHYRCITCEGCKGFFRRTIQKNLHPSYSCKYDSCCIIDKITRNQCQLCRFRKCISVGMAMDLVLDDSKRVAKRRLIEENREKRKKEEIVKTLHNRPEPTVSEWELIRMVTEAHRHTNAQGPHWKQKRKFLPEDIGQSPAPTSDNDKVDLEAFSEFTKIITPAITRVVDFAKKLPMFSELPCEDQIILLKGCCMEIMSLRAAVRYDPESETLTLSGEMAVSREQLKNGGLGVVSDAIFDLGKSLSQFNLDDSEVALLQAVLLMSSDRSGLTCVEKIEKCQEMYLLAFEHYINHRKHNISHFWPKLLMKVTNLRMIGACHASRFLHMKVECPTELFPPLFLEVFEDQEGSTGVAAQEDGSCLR
# GAL4 Transcription Factor (Internal Marker), GAL4 (gene 855828), sequence (P04386 whole entry, looked up, the tested form may be a part): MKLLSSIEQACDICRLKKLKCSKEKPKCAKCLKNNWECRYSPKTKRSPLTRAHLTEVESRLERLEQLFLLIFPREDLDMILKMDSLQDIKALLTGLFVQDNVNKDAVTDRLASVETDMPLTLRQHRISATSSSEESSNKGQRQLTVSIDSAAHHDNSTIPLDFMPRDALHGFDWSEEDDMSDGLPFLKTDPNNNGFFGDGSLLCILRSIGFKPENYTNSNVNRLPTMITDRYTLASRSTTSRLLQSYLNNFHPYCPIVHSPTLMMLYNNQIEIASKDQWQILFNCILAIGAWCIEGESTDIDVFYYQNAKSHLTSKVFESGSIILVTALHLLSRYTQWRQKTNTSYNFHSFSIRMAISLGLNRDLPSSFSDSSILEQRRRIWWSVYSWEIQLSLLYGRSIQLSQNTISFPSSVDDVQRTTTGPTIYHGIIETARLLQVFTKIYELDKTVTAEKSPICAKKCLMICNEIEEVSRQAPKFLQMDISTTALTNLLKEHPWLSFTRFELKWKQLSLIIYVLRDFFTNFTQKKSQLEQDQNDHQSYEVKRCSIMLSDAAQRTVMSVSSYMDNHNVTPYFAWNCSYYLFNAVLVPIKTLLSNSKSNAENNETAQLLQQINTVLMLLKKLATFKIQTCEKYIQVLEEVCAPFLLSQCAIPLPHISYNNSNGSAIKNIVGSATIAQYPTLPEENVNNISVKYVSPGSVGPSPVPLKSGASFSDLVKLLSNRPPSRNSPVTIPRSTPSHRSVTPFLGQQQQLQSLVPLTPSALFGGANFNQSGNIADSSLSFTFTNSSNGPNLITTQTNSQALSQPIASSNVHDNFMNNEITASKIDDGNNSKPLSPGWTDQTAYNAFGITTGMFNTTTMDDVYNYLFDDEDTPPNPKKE
# AR (gene 367), sequence (P10275 whole entry, looked up): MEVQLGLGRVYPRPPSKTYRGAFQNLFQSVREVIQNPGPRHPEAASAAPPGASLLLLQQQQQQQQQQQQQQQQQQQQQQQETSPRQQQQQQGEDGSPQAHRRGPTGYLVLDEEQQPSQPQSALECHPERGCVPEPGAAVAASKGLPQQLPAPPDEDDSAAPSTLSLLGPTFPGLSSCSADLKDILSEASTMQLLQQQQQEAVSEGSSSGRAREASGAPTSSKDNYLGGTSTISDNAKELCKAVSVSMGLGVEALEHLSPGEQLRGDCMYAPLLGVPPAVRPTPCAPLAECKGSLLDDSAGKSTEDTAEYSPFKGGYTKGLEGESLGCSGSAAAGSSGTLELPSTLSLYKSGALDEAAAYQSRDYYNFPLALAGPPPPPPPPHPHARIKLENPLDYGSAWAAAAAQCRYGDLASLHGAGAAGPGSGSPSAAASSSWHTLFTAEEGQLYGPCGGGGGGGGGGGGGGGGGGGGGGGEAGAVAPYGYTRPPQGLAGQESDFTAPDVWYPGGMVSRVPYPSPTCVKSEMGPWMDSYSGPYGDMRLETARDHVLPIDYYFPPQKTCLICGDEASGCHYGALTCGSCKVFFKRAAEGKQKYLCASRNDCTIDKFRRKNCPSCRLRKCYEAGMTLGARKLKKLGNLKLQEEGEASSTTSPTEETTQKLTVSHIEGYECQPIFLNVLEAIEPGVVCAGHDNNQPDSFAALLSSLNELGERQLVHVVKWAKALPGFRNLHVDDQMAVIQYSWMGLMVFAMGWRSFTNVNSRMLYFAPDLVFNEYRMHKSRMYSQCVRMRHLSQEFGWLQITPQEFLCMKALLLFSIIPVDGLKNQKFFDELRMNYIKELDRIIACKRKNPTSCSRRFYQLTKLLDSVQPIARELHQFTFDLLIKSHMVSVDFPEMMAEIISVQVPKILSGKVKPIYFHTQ
# human Thyroid hormone Receptor alpha (TRa), THRA (gene 7067), sequence (P10827 whole entry, looked up, the tested form may be a part): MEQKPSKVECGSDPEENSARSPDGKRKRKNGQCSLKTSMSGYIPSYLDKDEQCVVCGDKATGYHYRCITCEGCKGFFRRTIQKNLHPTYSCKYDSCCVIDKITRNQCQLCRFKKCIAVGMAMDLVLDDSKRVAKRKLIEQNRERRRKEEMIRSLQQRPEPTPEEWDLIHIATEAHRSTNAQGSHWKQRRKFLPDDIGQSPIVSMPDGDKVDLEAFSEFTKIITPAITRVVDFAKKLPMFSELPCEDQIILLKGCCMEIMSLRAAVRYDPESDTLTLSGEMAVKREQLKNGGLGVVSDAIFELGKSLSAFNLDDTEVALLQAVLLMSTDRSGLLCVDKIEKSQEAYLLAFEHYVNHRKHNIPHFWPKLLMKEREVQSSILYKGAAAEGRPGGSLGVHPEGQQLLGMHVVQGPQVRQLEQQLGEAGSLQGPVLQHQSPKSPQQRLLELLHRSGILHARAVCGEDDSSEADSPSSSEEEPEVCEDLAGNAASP
# Estrogen receptor beta (Homo sapiens), sequence (Q92731 whole entry, looked up, the tested form may be a part): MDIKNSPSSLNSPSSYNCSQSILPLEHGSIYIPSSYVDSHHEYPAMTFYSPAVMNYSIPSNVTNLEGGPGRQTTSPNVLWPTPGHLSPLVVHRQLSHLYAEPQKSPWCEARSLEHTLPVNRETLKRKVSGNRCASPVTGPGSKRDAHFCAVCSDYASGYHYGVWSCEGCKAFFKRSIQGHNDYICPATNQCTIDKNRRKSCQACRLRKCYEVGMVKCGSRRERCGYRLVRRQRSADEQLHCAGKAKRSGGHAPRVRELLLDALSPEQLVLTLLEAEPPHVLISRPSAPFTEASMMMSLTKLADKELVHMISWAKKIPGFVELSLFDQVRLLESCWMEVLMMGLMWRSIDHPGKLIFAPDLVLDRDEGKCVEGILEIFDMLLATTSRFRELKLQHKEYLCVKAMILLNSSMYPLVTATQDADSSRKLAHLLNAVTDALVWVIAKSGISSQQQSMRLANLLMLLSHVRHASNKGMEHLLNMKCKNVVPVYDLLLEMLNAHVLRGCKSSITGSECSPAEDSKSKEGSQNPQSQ
# human Thyroid hormone Receptor beta (TRb), THRB (gene 7068), sequence (P10828 whole entry, looked up, the tested form may be a part): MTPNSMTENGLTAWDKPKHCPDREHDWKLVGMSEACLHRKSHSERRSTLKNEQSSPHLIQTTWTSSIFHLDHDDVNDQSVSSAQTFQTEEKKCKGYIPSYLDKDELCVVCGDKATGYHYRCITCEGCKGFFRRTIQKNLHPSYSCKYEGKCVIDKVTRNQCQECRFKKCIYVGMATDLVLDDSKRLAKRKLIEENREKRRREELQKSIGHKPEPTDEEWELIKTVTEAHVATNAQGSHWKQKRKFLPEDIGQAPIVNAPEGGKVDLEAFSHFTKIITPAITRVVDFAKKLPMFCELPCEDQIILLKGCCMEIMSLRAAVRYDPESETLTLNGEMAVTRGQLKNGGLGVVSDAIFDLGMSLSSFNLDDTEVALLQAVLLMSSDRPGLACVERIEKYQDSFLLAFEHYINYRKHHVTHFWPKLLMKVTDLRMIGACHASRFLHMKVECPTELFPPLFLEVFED
# Nuclear receptor subfamily 1 group I member 2 (Mus musculus), sequence (O54915 whole entry, looked up, the tested form may be a part): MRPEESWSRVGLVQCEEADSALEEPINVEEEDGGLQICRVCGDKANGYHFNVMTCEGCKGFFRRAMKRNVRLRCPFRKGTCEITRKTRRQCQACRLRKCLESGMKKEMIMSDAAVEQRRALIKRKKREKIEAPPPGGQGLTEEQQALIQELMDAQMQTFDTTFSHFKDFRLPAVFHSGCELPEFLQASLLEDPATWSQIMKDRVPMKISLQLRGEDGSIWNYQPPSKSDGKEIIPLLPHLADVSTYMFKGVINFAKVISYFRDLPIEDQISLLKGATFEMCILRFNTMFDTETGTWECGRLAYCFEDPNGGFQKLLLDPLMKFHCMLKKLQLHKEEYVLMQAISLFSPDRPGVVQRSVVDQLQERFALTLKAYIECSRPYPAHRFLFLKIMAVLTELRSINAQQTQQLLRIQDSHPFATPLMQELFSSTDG
# Peroxisome proliferator-activated receptor gamma (Homo sapiens), sequence (P37231 whole entry, looked up, the tested form may be a part): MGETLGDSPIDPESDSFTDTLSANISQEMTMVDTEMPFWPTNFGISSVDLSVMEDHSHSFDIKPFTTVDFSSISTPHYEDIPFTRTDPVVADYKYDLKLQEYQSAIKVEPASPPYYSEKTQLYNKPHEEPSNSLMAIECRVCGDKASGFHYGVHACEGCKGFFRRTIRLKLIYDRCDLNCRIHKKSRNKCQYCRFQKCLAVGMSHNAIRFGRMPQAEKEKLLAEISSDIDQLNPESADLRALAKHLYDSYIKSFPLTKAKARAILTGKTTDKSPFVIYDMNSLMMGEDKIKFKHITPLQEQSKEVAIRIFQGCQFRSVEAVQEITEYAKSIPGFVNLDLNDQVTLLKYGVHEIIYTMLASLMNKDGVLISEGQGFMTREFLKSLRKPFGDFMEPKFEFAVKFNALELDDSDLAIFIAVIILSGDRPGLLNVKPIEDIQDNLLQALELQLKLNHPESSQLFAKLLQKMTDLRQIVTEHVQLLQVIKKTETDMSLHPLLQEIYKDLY
structure (smiles),measurement,setting,value
Oc1ccc(C(c2ccc(O)cc2)(C(F)(F)F)C(F)(F)F)cc1,AC50,[1],83.7 µM (active) and 72 µM (active) and 73.8 µM (active)
same,outcome,[2],inactive
same,outcome,[3],inactive
same,outcome,[4],inactive
same,outcome,[5],inactive
same,outcome,[6],inactive
same,AC50,[7],33.4 µM (active)
same,outcome,[8],inactive
same,outcome,[9],inactive
same,outcome,[10],inactive
same,outcome,[11],inactive
same,outcome,[12],inactive
same,AC50,[13],62.3 µM (active)
same,outcome,[13],inactive
Clc1ccc(C(Cl)(Cl)Cl)cc1,AC50,[2],83.6 µM (active)
CO/C=C(/C(=O)OC)c1ccccc1COc1cccc(C(F)(F)F)n1,outcome,[2],inactive
CCC(C)c1cc([N+](=O)[O-])cc([N+](=O)[O-])c1O (stereo not given),outcome,[2],inactive
O=C(N[C@H]1CN2CCC1CC2)c1cc2ccoc2cn1,outcome,[14],inactive
same,AC50,[15],33.1 µM (active)
CCOCCOC(C)=O,outcome,[2],inactive
C[C@]12CCC(=O)C=C1CC[C@@H]1[C@@H]2CC[C@]2(C)C(=O)CC[C@@H]12,AC50,[16],0.658 µM (active)
same,AC50,[17],16.4 nM (active) and 8 nM (active)
same,outcome,[3],inactive
same,outcome,[4],inactive
same,outcome,[5],inactive
same,outcome,[6],inactive
same,outcome,[18],inactive
same,outcome,[19],inactive
same,AC50,[8],2.3 µM (active)
same,outcome,[9],inactive
same,outcome,[10],inactive
same,outcome,[11],inactive
same,outcome,[12],inactive
same,outcome,[13],inactive
CCSC(=O)N(CC)C1CCCCC1,outcome,[1],inactive
same,outcome,[2],inactive
c1cc2ccc3cccc4ccc(c1)c2c34,outcome,[1],inactive
same,AC50,[15],25.5 µM (active)
ClC(Cl)=C(c1ccc(Cl)cc1)c1ccc(Cl)cc1,AC50,[1],80.6 µM (active) and 29.5 µM (active) and 74.7 µM (active)
same,outcome,[20],inactive
same,outcome,[6],inactive
same,outcome,[19],inactive
same,outcome,[7],inactive
same,outcome,[8],inactive
same,outcome,[11],inactive
same,outcome,[12],inactive
same,outcome,[13],inactive
c1ccc(-c2ccccc2)cc1,outcome,[1],inactive
same,outcome,[15],inactive
O=C(NC(=O)c1c(F)cccc1F)Nc1cc(Cl)c(OC(F)(F)C(F)F)c(Cl)c1,outcome,[14],inactive
same,AC50,[15],50 µM (active)
C=CC(N)=O,outcome,[2],inactive
C1CC2OC2CC1C1CO1 (stereo not given),AC50,[2],74.5 µM (active)
Clc1ccc(C(c2ccccc2Cl)C(Cl)(Cl)Cl)cc1 (stereo not given),AC50,[1],42.8 µM (active) and 53.5 µM (active) and 50.9 µM (active)
same,AC50,[2],88.7 µM (active)
same,outcome,[17],inactive
same,outcome,[3],inactive
same,outcome,[20],inactive
same,outcome,[6],inactive
same,outcome,[18],inactive
same,AC50,[8],2.03 µM (active)
same,outcome,[10],inactive
same,outcome,[11],inactive
same,outcome,[12],inactive
same,outcome,[13],inactive
